# From PubChem BioAssay AID803 (The Scripps Research Institute Molecular Screening Center, 2007)
# Out of some 140,000 compounds screened, about 680 (0.49%) were called active. No stated cut-off is given here; in the data, active means activation above about 5% (passing the limit was not always enough); inactive means the rest. What follows is part of a selection rich in actives, with near analogues and random picks from the rest.
# Target: Galanin receptor type 2 (Homo sapiens) (UniProt O43603)
# Sequence (O43603 whole entry, looked up): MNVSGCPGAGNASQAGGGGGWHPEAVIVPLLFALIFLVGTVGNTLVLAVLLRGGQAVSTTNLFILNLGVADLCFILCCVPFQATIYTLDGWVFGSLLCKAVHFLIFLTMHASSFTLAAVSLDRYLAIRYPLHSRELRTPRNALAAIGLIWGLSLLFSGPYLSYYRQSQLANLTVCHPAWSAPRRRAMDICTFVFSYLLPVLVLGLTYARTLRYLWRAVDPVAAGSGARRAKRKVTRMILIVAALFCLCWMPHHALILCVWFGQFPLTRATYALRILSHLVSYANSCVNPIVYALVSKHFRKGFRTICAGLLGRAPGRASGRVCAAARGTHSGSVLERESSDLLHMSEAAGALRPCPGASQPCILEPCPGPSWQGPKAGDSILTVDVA
# Test: GALR2 receptor agonists, primary screen, cell-based (AID 803);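 further: 0% = vehicle buffer wells and 100% = reference agonist at full effect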
# Conditions: GALR2-expressing cells, agonist activation read-out; at 5.6 µM; stronger effect = higher value
row,Structure (SMILES),activation
1,CC(=O)CCC(=O)c1ccc2ccccc2c1,-2.23% (inactive)
2,CCOC(=O)Cn1c(SC)nc2sc3c(c2c1=O)CC(C)(C)OC3,-1.18% (inactive)
3,Cn1c(=O)oc2cc(S(=O)(=O)N3CCC(C(=O)Nc4ccc(OC(F)(F)F)cc4)CC3)ccc21,9.92% (active)
4,CCOC(=O)CSc1nc2sc3c(c2c(=O)[nH]1)CC(C)(C)OC3,-2.5% (inactive)
5,CCC(C)NC(=O)c1ccc(N2CCC3(CC2)OCCO3)c([N+](=O)[O-])c1 (configuration not stated),1.63% (inactive)
6,O=S(=O)(c1ccc(F)cc1)N1CCN(C(=S)NC2CCCC2)CC1,-1.23% (inactive)
7,CCN(CC)c1nc(-c2ccccc2)cc(C(F)(F)F)c1C#N,14.6% (active)
8,O=C(Nc1cccc(Cl)c1)Nc1ccccc1NS(=O)(=O)c1cccs1,-0.87% (inactive)
9,Cc1ccc2nc(-c3ccccc3)cc(C(=O)O)c2c1,-0.75% (inactive)
10,Cc1ccc(NC(=S)NCCN2CCOCC2)cc1,-2.96% (inactive)
11,CN(C(=O)CSc1nnc(-c2n[nH]c3ccccc23)o1)c1ccccc1,0.05% (inactive)
12,N#Cc1c(C(F)(F)F)cc(-c2ccccc2)nc1SCC(=O)N1CCOCC1,-2.74% (inactive)
13,O=C(NCCc1ccccc1)/C(=C\c1ccc([N+](=O)[O-])cc1)NC(=O)c1ccccc1,-1.62% (inactive)
14,COc1ccccc1N1N=C(c2cccs2)CC1c1ccccc1 (configuration not stated),13.1% (active)
15,O=C1c2cccc3cccc(c23)N1CN1CCN(c2ccccn2)CC1,-1.31% (inactive)
16,CCOc1ccccc1N(CC(=O)Nc1ccccc1C(=O)OC)S(C)(=O)=O,-0.26% (inactive)
17,COc1cc(CN2CC(C)CC(C)C2)cc([N+](=O)[O-])c1O (configuration not stated),0.36% (inactive)
18,Cc1nn(-c2ccccc2)c(NC(=O)c2cccs2)c(-c2ccc(Cl)cc2)c1=O,-0.28% (inactive)
19,OC(COCC1COc2ccccc2O1)CN1CCN(c2ccc(F)cc2)CC1 (configuration not stated),-0.37% (inactive)

row,Structure (SMILES),activation
1,COc1ccc(C2CC(c3cccs3)=NN2C(=O)COC(=O)c2cc3ccccc3cc2O)cc1OC (configuration not stated),0.22% (inactive)
2,O=C(Nc1cccc(NC(=O)N2CCN(c3ccccc3)CC2)c1)N1CCN(c2ccccc2)CC1,-2.65% (inactive)
3,COc1ccc(C(=O)CN2C(=O)NC(C)(c3ccc(C)cc3)C2=O)cc1OC (configuration not stated),10.3% (active)
4,O=C(/C=C/c1ccc(Cl)cc1)N1CCN(c2ccccc2[N+](=O)[O-])CC1,-1.19% (inactive)
5,CC1(C)CC(=O)C=C(NCCCNC2CCCCC2)C1,-0.48% (inactive)
6,CC12CN3CC(C)(CN(C1)C3c1ccc(Cl)cc1Cl)C2=O (configuration not stated),-0.09% (inactive)
7,CCOc1cc(NC(=O)c2cnccn2)c(OCC)cc1NC(=O)c1ccc(C)cc1,22.8% (active)
8,CCOC(=O)c1oc2c(CN3CCN(C)CC3)c(O)ccc2c(=O)c1-c1ccc(Br)cc1,-1.12% (inactive)
9,CCC(CC)C(=O)N1CCN(c2cccc(C)c2C)CC1,-1.21% (inactive)
10,Cc1ccc2nc(NC(=O)C3CCN(S(=O)(=O)c4ccc5c(c4)oc(=O)n5C)CC3)sc2c1,-1.18% (inactive)
11,Cc1ccsc1C(C(=O)NC1CCCCC1)N(C(=O)Cc1cccs1)C1CC1 (configuration not stated),0.48% (inactive)
12,Cc1ccc(-c2cc(N)on2)cc1,-1.6% (inactive)
13,CN(C)CCCn1c(N)c(C#N)c2nc(C#N)c(C#N)nc21,5.27% (inactive)
14,COc1ccc(C2CC(c3ccccc3)=NN2C(=O)c2ccc(Cl)c([N+](=O)[O-])c2)cc1 (configuration not stated),4.95% (active)
15,COc1ccc(C(=O)Nc2ncc3c(n2)-c2ccccc2CC3)cc1,-1.58% (inactive)
16,CC1(C)CC(=O)C=C(NCCCN2CCCC2=O)C1,-3.74% (inactive)
17,C/C(CC(=O)Nc1cccc(F)c1)=N\NC(=O)C(=O)NC1CCCCC1,-0.33% (inactive)
18,Cc1ccc(-c2cn3cc([N+](=O)[O-])ccc3n2)cc1,-1.19% (inactive)
19,O=S(=O)(O)c1nc2ccccc2n1Cc1ccc(Cl)cc1,-2.3% (inactive)

row,Structure (SMILES),activation
1,Cc1cccn2c(=O)c3cc(C(=O)N4COCC4(C)C)n(C)c3nc12,0.31% (inactive)
2,COCCNC(=S)N/N=C/c1c(C)[nH]c2ccccc12,-0.61% (inactive)
3,COC(=O)CNC(=O)c1ccccc1[N+](=O)[O-],-2.69% (inactive)
4,Cc1c(C(=O)c2cccc([N+](=O)[O-])c2)c2ccccn2c1CCC#N,0.65% (inactive)
5,CCCn1nc(NS(=O)(=O)c2ccccc2)c2cc3cc(C)ccc3nc21,-2.05% (inactive)
6,O=C(CSc1ncn[nH]1)Nc1ccnc2ccccc12,-2.63% (inactive)
7,CN(C)S(=O)(=O)c1cccc(NC(=S)N/N=C/C(=O)c2ccccc2)c1,0.25% (inactive)
8,Cc1cc(-c2cccs2)nc(-n2cccc2)n1,-2.57% (inactive)
9,CC(C)(C)c1ccc(C(=O)NCCn2c(N)c(C#N)c3nc4ccccc4nc32)cc1,6.59% (active)
10,O=C(Nc1ccccc1F)c1ccccc1-c1ccccc1,-0.61% (inactive)
11,CC/C(C)=N/Nc1nc2sc3c(c2c(=O)[nH]1)CC(C)(C)OC3,25.2% (active)
12,O=C(COC(=O)CCCNC(=O)c1ccc(Cl)cc1)Nc1cc(Cl)ccc1Cl,-0.66% (inactive)
13,COC(=O)C1=CN(C)C=C(C(=O)OC)C1c1ccc(Cl)cc1Cl,7.44% (active)
14,CCOc1ccc(NC(=O)COc2ccc(C(=O)NC3CCCc4ccccc43)cc2OC)cc1 (configuration not stated),-0.21% (inactive)
15,Cc1cc2c(C)nc(N/N=C/c3ccccc3)nc2o1,0.45% (inactive)
16,O=C1CC(NNc2ccccc2)C(=O)N1c1cccc(Cl)c1 (configuration not stated),-2.24% (inactive)
17,C/C(CCC(=O)OC[C@H]1O[C@H](C#Cc2ccccc2)C=C[C@@H]1Oc1ccc(C)cc1)=N\OC[C@@H](O)[C@H]1O[C@@H]2OC(C)(C)O[C@@H]2[C@H]1O,-0.18% (inactive)
18,O=[N+]([O-])c1ccccc1SNc1ccccn1,10.3% (active)
19,CCCOc1ccc(C(=O)C(CCC(CNCC)C(=O)c2ccc(OCCC)cc2)CNCC)cc1 (configuration not stated),24.7% (active)
